Shiga toxin inh = Shiga toxin inhibition | 290,000 tested, 9.2% active | Vero cells, Shiga toxin protein synthesis inhibition reporter | inhibition, % at 38.7 µM; in the data active = inhibition mostly above about 28%, no sharp cut-off; inactive = mostly below about 43%; note: 0% is about no effect
AMA1 RON2 block = inhibitors of Plasmodium falciparum AMA1-RON2 interaction | 360,000 tested, 0.2% active | Potency, µM (highest dose often 58.2 µM), for inactives: at the top dose activity change, negative = inhibition, usual class: inhibitors | AlphaScreen AMA1-biotinylated RON2 peptide binding;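 note: potency is the fitted concentration of half-maximal effect; 0% = vehicle wells and -100% = peptide control; nearly all actives have a fitted effect of over 45% in size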
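AMA1 (3D7) with his tag at 25 nM final met compounds first, then biotinylated RON2 peptide at 25 nM; detection used donor plus acceptor beads, 10 µg/mL apiece, read by AlphaScreen after 30 min at room temperature.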
Cycloheximide cs = affects cycloheximide protein synthesis inhibition readout, counter-screen | 300,000 tested, 12% active | max response, % | cell reporter, cycloheximide protein synthesis inhibition counterscreen; in the data active = max response mostly above about 13%, no sharp cut-off; inactive = mostly below about 14%; note: read at 38.3 µM for the half of the compounds with a filed dose; 0% is about no effect
AmpC inh detg = blocks E. coli AmpC beta-lactamase in detergent assay. P00811. AmpC hydrolysis of nitrocefin, absorbance 480 nm, 0.01% Triton. Potency, µM (series often up to 114 µM), for inactives: top-dose activity change, negative = inhibition, actives largely listed as inhibitors. 370,000 tested, 0.041% active;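 note: potency is the fitted concentration of half-maximal effect; 0% = no-compound wells and -100% = no-enzyme wells; nearly all actives have a fitted effect of over 25% in size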
Target sequence (P00811 whole entry, looked up): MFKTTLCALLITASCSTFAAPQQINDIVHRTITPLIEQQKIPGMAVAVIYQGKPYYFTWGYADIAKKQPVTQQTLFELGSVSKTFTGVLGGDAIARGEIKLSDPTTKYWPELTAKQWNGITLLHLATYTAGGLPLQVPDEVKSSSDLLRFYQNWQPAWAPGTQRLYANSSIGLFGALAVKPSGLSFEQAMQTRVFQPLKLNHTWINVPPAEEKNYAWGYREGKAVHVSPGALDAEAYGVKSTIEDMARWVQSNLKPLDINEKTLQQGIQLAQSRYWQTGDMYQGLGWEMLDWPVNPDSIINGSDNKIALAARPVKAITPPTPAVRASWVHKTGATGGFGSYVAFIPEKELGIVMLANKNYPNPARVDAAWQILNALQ
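AmpC (5.3 nM in the dispensed reagent) in 20 mM phosphate pH 7.0 with 0.01% (detergent screen) or 0.0001% Triton X-100 was preincubated with compounds for 15 min at room temperature. Nitrocefin was then added from an 800 uM solution, and hydrolysis was followed at 480 nm.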
SARS PLP yeast = inhibitors of SARS-CoV papain-like protease in yeast; S. cerevisiae expressing SARS-CoV PLpro, growth rescue; Potency, µM (top dose mostly 32.9 µM), for the others: at the top dose activity, positive = growth rescue, actives largely listed as activators; 330,000 tested, 0.19% active; calls by dose curve; note: potency is the fitted concentration of half-maximal effect; 0% is about no effect; nearly all actives have a fitted effect of over 55% in size
AmpC no deterg = AmpC beta-lactamase inhibition without detergent; P00811; AID 485341; Potency, µM (series often up to 57.1 µM), for inactives: at the top dose activity change, negative = inhibition, actives largely listed as inhibitors; 330,000 tested, 0.52% active; AmpC nitrocefin hydrolysis, absorbance 480 nm, 0.0001% Triton;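 note: potency is the fitted concentration of half-maximal effect; plate controls were no compound for no effect and no enzyme for full effect; nearly all actives have a fitted effect of over 20% in size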
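20 mM phosphate pH 7.0 + 0.01% (detergent screen) or 0.0001% Triton X-100; 5.3 nM AmpC reagent; cpd preinc 15 min RT; nitrocefin (800 uM stock) to start; A480 q20 s × 4 min; Activity was normalised to no-enzyme and no-compound control wells.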
* marks the source's active call; other numbers are inactive results; ? = inconclusive; . = not tested or not shown; [ ] = another dose, or the depositor's remark. The entries come from a sample that favours hits as a whole. Unless noted, calls come from the whole dose curve; as a rule, active = well fitted curve in the direction sought with a large enough effect; inconclusive = small, poorly fitted or top-dose-only effect, or another doubt; inactive = no such curve, though single readings can be large; an effect the other way counts as inactive or inconclusive.

SMILES | Shiga toxin inh | AMA1 RON2 block | Cycloheximide cs | AmpC inh detg | SARS PLP yeast | AmpC no deterg
COC(=O)c1cccnc1NC(=S)NC1CCCCC1 | -13 | 27% | -1 | -5% | 3% | -19%
Cc1ccc2[nH]c(=O)c(-c3nc4cc(C)ccn4c3NCc3ccco3)cc2c1 | 23 | -16% | 24* | -18% | 3% | -42%
COc1ccc2cc(-c3csc(-c4cccnc4)n3)ccc2c1 | 74 | 11% | 26* | -1% | 0% | -9%
CC(C)CS(=O)(=O)C1=NSC2=NC(=O)/C(=C\c3ccc(OC(=O)c4ccco4)cc3)C(=N)N21 | -5 | -7% | -2 | -4% | 14% | -43%
Cc1cc(C)n2cc(CSc3ccc(Br)cc3)nc2n1 | 31* | -20% | 26* | -15% | -3% | -3%[11.4 µM]
COc1cccc(OC)c1C(=O)Nc1nnc(C)s1 | . | . | . | 7% | . | .
CCn1c(=O)c(-c2nc3ccccc3[nH]2)c(O)c2ccccc21 | 35 | 109% | 22* | 2% | -1% | -15%
COc1ccc(Cl)cc1NC(=O)C/C(C)=N/NC(=O)c1ccc(O)cc1 | 68* | 75% | 31* | -14% | -8% | -3%
CN1C(=O)NC(NS(=O)(=O)c2ccc(N)cc2)(C(F)(F)F)C1=O (configuration not stated) | 21 | 9% | -8 | 2% | -1% | -3%
CN(C)c1ccc(NC(=O)c2cccc(N3C(=O)CCC3=O)c2)cc1 | 37 | -3% | 21* | 7% | 5% | -16%
Cc1cccc(NC(=O)Nc2nnc(N3CCCC3)s2)c1 | . | . | . | 27% | . | .
CCN(CC)CCn1c2c(c(SCC(=O)Nc3nc(C)cs3)nc1=O)CCCC2 | . | 2% | . | 77% | -2% | 59%
CC(C)c1ccc(CNc2nnnn2C)cc1 | -7 | 2% | -1 | 3% | 0% | -5%
Cc1ccc(Nc2nc(N)nc(CN3CCCCCC3)n2)c(C)c1 | -7 | -7% | -3 | -13% | 1% | -5%
Cn1cccc1-c1cc(C(=O)N/N=C/c2ccccc2Cl)[nH]n1 | 80* | 48% | 20* | -8% | 0% | -42%
COCCNC(=O)/C(C#N)=C/c1ccc(O)c([N+](=O)[O-])c1 | -8 | -2% | -2 | -9% | -3% | -7%
O=C(Cn1c(C(F)(F)F)nc2ccccc21)c1ccccc1 | 3 | 8% | 7 | -3% | 4% | -12%
CCOC(=O)Cc1ccc(NC(=O)c2ccc([N+](=O)[O-])cc2)cc1 | 20 | -2% | -1 | 1% | -1% | -13%
Cc1cccc(C)c1OCC(=O)Nc1ccc(Cl)cc1C(=O)c1ccccc1 | . | . | . | 16% | . | .
CCC(C)NC(=O)C1CCN(S(=O)(=O)c2cc([N+](=O)[O-])ccc2Cl)CC1 (configuration not stated) | -6 | -7% | 1 | 2% | 0% | -21%
Cc1ccc(S(=O)(=O)Oc2ccccc2/C=N/Nc2ccc(C(=O)O)cc2)cc1 | 30 | -25% | 26* | 6% | 1% | -56%
CCCCOc1ccc(OC(=O)c2cccnc2)cc1 | 4 | 3% | 3 | -1% | -6% | 12%
CCc1ccc(OCCCC(=O)Nc2cccc(C(=O)O)c2)cc1 | 11 | -13% | 5 | 1% | -1% | -34%
CCN(C(=S)Nc1ccc(C(C)=O)cc1)C1CCCCC1 | 33 | 39% | 17 | 9% | 0% | -15%
COc1ccc(-c2csc(-c3cccnc3)n2)cc1C | 90* | 11% | 36 | -14% | -4% | -5%
SMILES | Shiga toxin inh | AMA1 RON2 block | Cycloheximide cs | AmpC inh detg | SARS PLP yeast | AmpC no deterg
CCn1nc(C)c(/C=N/NC(=O)c2ccoc2C)c1C | 70 | 3% | 25* | 4% | ? | -16%
OCC1(Cc2ccccc2)CCN(Cc2cnc(-c3ccc(Cl)cc3)nc2)CC1 | 91* | -28% | 39* | -3% | 0% | 156%
COCCN1Cc2cccc(C(=O)Nc3ccc(C)cc3)c2C1=O | -2 | 1% | -2 | 0% | -9% | 2%
Cc1cc(C(=O)Nc2sc3c(c2C#N)CCCC3)no1 | 52* | -1% | 37* | -3% | -46% | -13%
Cc1ccc(C(=O)N/N=C/c2ccc(OC(=O)c3ccccc3Cl)cc2)cn1 | 26 | -2% | 14* | -6% | -3% | -18%
CC1CCC(NC(=O)CN2C(=O)c3cccnc3Oc3ccc(Cl)cc32)CC1 (configuration not stated) | 28 | 9% | 16* | 0% | 0% | 153%
Cc1ccc(SCCC(=O)N(C)C)cc1 | 23 | 3% | 17* | -2% | 1% | 0%
CSc1ccccc1OCc1cc(C(=O)N2CCC(Oc3cccnc3)CC2)no1 | 95* | . | 42* | -7% | . | 89%
C=C(C)CCC1(C)NC(=O)N(c2ccccc2)N1 (configuration not stated) | 28 | -6% | 2 | 10% | 0% | -28%
Cc1ccc(Nc2nc(N)nc(CCl)n2)c(C)c1 | 106* | 23% | 78* | -3% | 1% | -12%
COc1ccc2nc(NNC(=O)C3COc4ccccc4O3)sc2c1 (configuration not stated) | 55* | 97% | 13* | ? | -15% | -33%
O=C(NCCc1csc(-c2cccnc2)n1)c1ccccc1 | 31 | -3% | -1 | ? | 1% | 1.4µM*
O=C(Nc1ccc(C(=O)N2CCCCC2)cc1)c1ccc([N+](=O)[O-])cc1 | -10 | 8% | -2 | ? | 9% | -15%
CC1Cc2ccccc2N1C(=O)CSc1nnc2c(n1)[nH]c1ccccc12 (configuration not stated) | -16 | -4% | -2 | -13% | 10% | -32%
CCc1nnc(NC(=O)CSc2nc3c(cc2C#N)CCC3)s1 | 70* | 66% | 32* | -5% | 0% | -14%
COCCN(C(=O)c1ccccc1OC)c1nnc(C)s1 | -5 | -2% | -3 | 0% | -1% | -14%
O=C1NC(c2ccccc2Br)=N/C1=C\c1ccco1 | 125* | -16% | 48* | -1% | -3% | -55%
